We go through 40 sequences from the supplement of paper PMC6555819.

The first experiment relates to LXRa homodimer (NR concentration 270 nM). Put plainly: PBM binding z-score (relative to random genomic background probes); higher = stronger binding; sequences stand for … in GC…GCGATTGACAGCGTAGAATGAAGG
A digest of the protocol:
(§1)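 For binding z-scores, the reference was random background probes on custom Agilent 4×180K protein-binding microarrays. These arrays were incubated 1 h with ligand-free nuclear receptor dimers in PBS pH 7.4, 2% milk, 0.02% Triton X-100, 1 mM DTT, 0.2 mg/mL BSA and 0.4 mg/ml salmon testes DNA. Fluorescence was scanned after antibody detection of each partner (one per run) and regression-normalized.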
TCTGCTAGGTCAGTTCGTCAGCTAACGAGCTGCC had a PBM binding z-score of -0.691.
With CCTACTGGGGCAAAAAGGTCATTGATGCCGATAA, the PBM binding z-score stood at 2.86.
TTACCAAGGTGAAAGGTAGTTGATGCACGCCTTG gave a PBM binding z-score of -0.137.
As for TCAGACAGGTGAAGGTAACTTAGGTACGCAGTCG, the PBM binding z-score is -0.079.
For the sequence GCTGCTAGGTCAGGTGGGTCAGCTAACGGGTACG, the PBM binding z-score is -0.394.
As to TAGCCTAGCTCATTGGGCCAGTATAGTACGCATC, the PBM binding z-score is -0.393.
The same measure, in the same setting: next, AACACAGGGTCATCGTAGGCCAGAGTACGCACAG: 1.53; GTACCAAGGTGGATAGGTCGTTGATGAGTAGGCG: -0.154.
ACTATTAGTTGAGACGAGGGTAACCGATAGGTTG: the PBM binding z-score is -0.0924.
On the same count and under the same terms, as for CGTCAAAGTTCTACTAAGGTAACGTAAAGCACGC, the figure is -0.14; as for CGTCCAAGGTCAGAGGTCAGTGAAGAGATGACGG, 1.56.
On the same count and under the same terms, next, GCTATTAATTGAAAGGGCAACCGAATGATTCTCG: 1.02; GCATATAGGTAATACAAGGTGAACGTCCGATTGT: 0.257; CGTGCAAGGTCATAGGAGGTCAGTGAAGACAGAT: 4.92.
For CAAACTAGGTCACCGGAAGGTCAAAGTCCGCATG, the PBM binding z-score is 5.16.
Sequence TAGGCTAGGTCATGGGCCAGTATACCACGCGAAC came in with a PBM binding z-score of 0.324.
With CGTCCAAGGTCAGAGAGGTCAGGGAATGCCGAGT, the PBM binding z-score turned out to be 3.24.
For AGAATGACGTTATTAAGATCAGGGAATTGCGGTC, the PBM binding z-score is -0.146.

The next experiment relates to LXRb:RXRa (NR concentration 270 nM, RXRa partner concentration 90 nM). The description is as above. A digest of the protocol: as §1
For CTACCAAAGTGAACAAGGTCGTTGATTACTATTC, the PBM binding z-score turned out to be 1.39.
The same measure, in the same setting: as for GCTAGTTGCTCAGTAAAAGGTCACACACCGGTCG, the figure is 4.02.
As for TCTCGGGGGACACGAAAGGTCAGAGCTCGACATC, the PBM binding z-score is 5.47.
The same measure, in the same setting: as for AGTCAAAGTTCATCTAGGTAACGTAAGATATGCT, the figure is 3.62.
Same read-out and setting: as for ATATGTAGGTCACATCCGGGTCATTCAGGCTATG, the figure is 4.45; as for AGAATGAGGTTAAGAGCAGGGAAACAGAATACAT, 1.52.
Still for that read-out and setting: as for GCTTACGGGTCAAAGGTTATAGCCTGAATAGAAT, the figure is 5.69; as for CAAGCTAGGTCACGAAAGGTCAAAGTCGAATGAC, 7.63.
The sequence TAGCCTATGTCATGGGCCAGTATACCACGCGAAC gave a PBM binding z-score of -0.589.
Regarding CGTCCAAGGTCAGCAGGTCAGTGACAGCGACGTG, the PBM binding z-score worked out at 2.99.
On the same count and under the same terms, next, TCATATAGGTAAAGGTGAAAGTGGAACGATATGA: 1.28; ATCTCAAGGTAACCAAGTTCAGTGAATGCCGAAC: 0.656; CCTTACGGGTCAAGGTGATAGCACGGGTGGTACG: 2.67.
As to ACAGACAGGTGAGTGAAGGTATCTCAGCTGGACG, the PBM binding z-score is -0.625.
The same measure, in the same setting: as for CAAACTAGGTCAAAGGTCCAAGTCGAGCCAACCA, the figure is 3.08; as for ATATGTAGGTTAAGGGTCAGTCAGGTTGGTTCGC, 3.34.
On the same count and under the same terms, next, TCTGCTAGGTCAGTTGTTCAGCTAACGAGCTGCC: 0.213.
Take AGTCAAAGTTCAGGAGGAGGTAACGTAAAGCACG: the PBM binding z-score stood at 2.24.
Still for that read-out and setting: as for CCTTGCAGGCCAATCTGGGTCACTCAAGGCTTGA, the figure is 1.1.
The same measure, in the same setting: next, AGAACGAAGGCAATGAGTTGATAGCACGGGTGGC: -0.999; AGTCAAAGTTCACTAGGTAACGTGAGATTCAGCT: 2.71.
Same read-out and setting: as for GTACCAAGGTGAATTGGTCGTTGATGAGTAGGCG, the figure is -0.18; as for TCTGCTAGGTCAGTTCGTCAGCTAACGAGCTGCC, 0.0408; as for CCTACTGGGGCAAAAAGGTCATTGATGCCGATAA, 3.92.
As for TTACCAAGGTGAAAGGTAGTTGATGCACGCCTTG, the PBM binding z-score was found to be 0.456.
On the same count and under the same terms, as for TCAGACAGGTGAAGGTAACTTAGGTACGCAGTCG, the figure is 1.41; as for GCTGCTAGGTCAGGTGGGTCAGCTAACGGGTACG, 0.981; as for TAGCCTAGCTCATTGGGCCAGTATAGTACGCATC, -0.751.
The same measure, in the same setting: as for AACACAGGGTCATCGTAGGCCAGAGTACGCACAG, the figure is 4.44; as for GTACCAAGGTGGATAGGTCGTTGATGAGTAGGCG, -0.255; as for ACTATTAGTTGAGACGAGGGTAACCGATAGGTTG, -0.182.
Same read-out and setting: as for CGTCAAAGTTCTACTAAGGTAACGTAAAGCACGC, the figure is 0.0598; as for CGTCCAAGGTCAGAGGTCAGTGAAGAGATGACGG, 4.73; as for GCTATTAATTGAAAGGGCAACCGAATGATTCTCG, 0.408.
Consider GCATATAGGTAATACAAGGTGAACGTCCGATTGT, for which the PBM binding z-score is 0.685.
The sequence CGTGCAAGGTCATAGGAGGTCAGTGAAGACAGAT displayed a PBM binding z-score of 6.31.
CAAACTAGGTCACCGGAAGGTCAAAGTCCGCATG showed a PBM binding z-score of 5.46.
The same measure, in the same setting: as for TAGGCTAGGTCATGGGCCAGTATACCACGCGAAC, the figure is 2.18; as for CGTCCAAGGTCAGAGAGGTCAGGGAATGCCGAGT, 4.51; as for AGAATGACGTTATTAAGATCAGGGAATTGCGGTC, -0.6.

The test system of another experiment is LXRb homodimer (NR concentration 270 nM). The experiment is described as above. A digest of the protocol: as §1
In turn, CTACCAAAGTGAACAAGGTCGTTGATTACTATTC showed a PBM binding z-score of 0.463.
On the same count and under the same terms, next, GCTAGTTGCTCAGTAAAAGGTCACACACCGGTCG: 0.393.
With TCTCGGGGGACACGAAAGGTCAGAGCTCGACATC, the PBM binding z-score turned out to be 5.76.
The same measure, in the same setting: next, AGTCAAAGTTCATCTAGGTAACGTAAGATATGCT: 1.73; ATATGTAGGTCACATCCGGGTCATTCAGGCTATG: 1.88; AGAATGAGGTTAAGAGCAGGGAAACAGAATACAT: -0.266.
The sequence GCTTACGGGTCAAAGGTTATAGCCTGAATAGAAT yielded a PBM binding z-score of 0.503.
On the same count and under the same terms, next, CAAGCTAGGTCACGAAAGGTCAAAGTCGAATGAC: 2.75; TAGCCTATGTCATGGGCCAGTATACCACGCGAAC: -0.827; CGTCCAAGGTCAGCAGGTCAGTGACAGCGACGTG: -0.142.
In the case of TCATATAGGTAAAGGTGAAAGTGGAACGATATGA, the PBM binding z-score was -0.406.
Take ATCTCAAGGTAACCAAGTTCAGTGAATGCCGAAC: the PBM binding z-score worked out at 0.916.
Still for that read-out and setting: as for CCTTACGGGTCAAGGTGATAGCACGGGTGGTACG, the figure is -0.389.
Same read-out and setting: next, ACAGACAGGTGAGTGAAGGTATCTCAGCTGGACG: -0.39; CAAACTAGGTCAAAGGTCCAAGTCGAGCCAACCA: 0.0587.
For the sequence ATATGTAGGTTAAGGGTCAGTCAGGTTGGTTCGC, the PBM binding z-score was 0.965.
Same read-out and setting: next, TCTGCTAGGTCAGTTGTTCAGCTAACGAGCTGCC: 0.398.
In turn, AGTCAAAGTTCAGGAGGAGGTAACGTAAAGCACG yielded a PBM binding z-score of 0.773.
CCTTGCAGGCCAATCTGGGTCACTCAAGGCTTGA: the PBM binding z-score is -0.539.
Consider AGAACGAAGGCAATGAGTTGATAGCACGGGTGGC, for which the PBM binding z-score is -1.01.
Consider AGTCAAAGTTCACTAGGTAACGTGAGATTCAGCT, for which the PBM binding z-score amounted to 0.742.
On the same count and under the same terms, as for GTACCAAGGTGAATTGGTCGTTGATGAGTAGGCG, the figure is -0.792; as for TCTGCTAGGTCAGTTCGTCAGCTAACGAGCTGCC, 0.21; as for CCTACTGGGGCAAAAAGGTCATTGATGCCGATAA, 0.284.
The same measure, in the same setting: as for TTACCAAGGTGAAAGGTAGTTGATGCACGCCTTG, the figure is -0.64.
Still for that read-out and setting: next, TCAGACAGGTGAAGGTAACTTAGGTACGCAGTCG: -0.0603; GCTGCTAGGTCAGGTGGGTCAGCTAACGGGTACG: -0.0608.
The sequence TAGCCTAGCTCATTGGGCCAGTATAGTACGCATC showed a PBM binding z-score of -0.9.
As for AACACAGGGTCATCGTAGGCCAGAGTACGCACAG, the PBM binding z-score is 0.922.
Take GTACCAAGGTGGATAGGTCGTTGATGAGTAGGCG: the PBM binding z-score is -0.708.
Still for that read-out and setting: as for ACTATTAGTTGAGACGAGGGTAACCGATAGGTTG, the figure is 0.187.
On the same count and under the same terms, as for CGTCAAAGTTCTACTAAGGTAACGTAAAGCACGC, the figure is -0.14.
As for CGTCCAAGGTCAGAGGTCAGTGAAGAGATGACGG, the PBM binding z-score was determined as 0.465.
On the same count and under the same terms, next, GCTATTAATTGAAAGGGCAACCGAATGATTCTCG: -0.192; GCATATAGGTAATACAAGGTGAACGTCCGATTGT: -0.32.
Same read-out and setting: next, CGTGCAAGGTCATAGGAGGTCAGTGAAGACAGAT: 1.2; CAAACTAGGTCACCGGAAGGTCAAAGTCCGCATG: 1.59; TAGGCTAGGTCATGGGCCAGTATACCACGCGAAC: -0.308.
The sequence CGTCCAAGGTCAGAGAGGTCAGGGAATGCCGAGT showed a PBM binding z-score of 0.359.
The sequence AGAATGACGTTATTAAGATCAGGGAATTGCGGTC registered a PBM binding z-score of -0.12.
